# Assay outcomes from PubChem BioAssay.
# VP16 counter: counter-screen for ROR gamma inhibitors: Gal4-VP16 reporter; Drosophila S2 Gal4-VP16 UAS-luciferase, luminescence, 20 h; Potency, µM (doses to about 53.6 µM), inactives show at the highest dose activity, negative = inhibition, usual class: inhibitors; 310,000 tested, 3.5% active;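 further: Gal4-VP16 expression switched on by copper sulfate through the metallothionein promoter; nearly all actives have a fitted effect of over 50% in size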
# TDP1 cell noCPT: qHTS for Inhibitors of human tyrosyl-DNA phosphodiesterase 1 (TDP1): qHTS in cells in absence of CPT; Potency, µM (series often up to 46.2 µM), without a hit: top-dose activity change, negative = growth inhibition, usual class: inhibitors; DT40 Tdp1-/- hTDP1 cells, no CPT, ATP luminescence, 48 h; 420,000 tested, 15% active; AID 686978, 2013; further: nearly all actives have a fitted effect of over 55% in size
#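 Stably hTDP1-transfected Tdp1-null chicken DT40 cells were treated with library compounds minus camptothecin and grown for at least 48 hr at 37 °C, after which cellular ATP was quantified by luminescence.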
# TDP1 inh: TDP1 (human) enzyme inhibition; Q9NUW8; recombinant TDP1, AlphaScreen DNA substrate cleavage; Potency, µM (series often up to 130 µM), inactives show at the top dose activity change, negative = inhibition, hits mostly inhibitors; 350,000 tested, 0.28% active; AID 485290; further: nearly all actives have a fitted effect of over 40% in size
# Target sequence (Q9NUW8 whole entry, looked up): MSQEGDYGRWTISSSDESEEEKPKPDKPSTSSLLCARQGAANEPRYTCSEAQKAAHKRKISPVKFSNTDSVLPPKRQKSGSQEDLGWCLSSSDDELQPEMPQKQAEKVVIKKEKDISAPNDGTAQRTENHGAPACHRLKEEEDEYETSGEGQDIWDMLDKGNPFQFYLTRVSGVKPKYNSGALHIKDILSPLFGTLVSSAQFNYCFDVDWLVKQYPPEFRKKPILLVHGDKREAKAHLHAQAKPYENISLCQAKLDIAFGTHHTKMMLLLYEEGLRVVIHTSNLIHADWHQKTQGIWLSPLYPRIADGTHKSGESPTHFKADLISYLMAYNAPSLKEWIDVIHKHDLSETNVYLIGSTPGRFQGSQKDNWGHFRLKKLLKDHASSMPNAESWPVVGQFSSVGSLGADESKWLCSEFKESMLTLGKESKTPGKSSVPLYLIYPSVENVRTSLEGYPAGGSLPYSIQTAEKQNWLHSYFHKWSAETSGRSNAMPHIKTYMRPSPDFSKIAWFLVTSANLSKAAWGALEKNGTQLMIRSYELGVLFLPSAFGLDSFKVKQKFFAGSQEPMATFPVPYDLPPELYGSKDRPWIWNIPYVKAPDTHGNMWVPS
#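 Compounds were preincubated with Tdp1 (1 nM final) for 15 min at room temperature before substrate (15 nM final) started a 5 min reaction; beads (10 ug/ml final) were then added for 10 min before AlphaScreen detection.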
# TDP1 cell CPT: growth inhibition of DT40 Tdp1-/-;hTDP1 cells with camptothecin (screen for TDP1 inhibitors). 420,000 tested, 12% active. Potency, µM (highest dose often 46.2 µM), for inactives: at the highest dose activity change, negative = growth inhibition, hits mostly inhibitors. chicken DT40 Tdp1-/-;hTDP1 cells + 20 nM CPT, ATP luminescence, 48 h; further: nearly all actives have a fitted effect of over 55% in size
#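 Chicken DT40 Tdp1-/- cells stably complemented with human TDP1 were seeded at 400 cells/well in medium containing 20 nM camptothecin, exposed to pin-transferred compounds, and grown at 37 °C for at least 48 hr. Viability was read as ATP luminescence.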
# RORgamma inh: inhibitors of mouse ROR gamma transcriptional activity; P51450; Drosophila S2 Gal4-RORgamma UAS-luciferase reporter, 20 h; Potency, µM (series often up to 53.6 µM), inactives show at the top dose activity change, negative = inhibition, usual class: inhibitors; 310,000 tested, 5.4% active; AID 2551; further: nearly all actives have a fitted effect of over 60% in size
#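 Read-out: Photinus luciferase luminescence; inhibitors lower reporter signal. Insect Schneider cells with Gal4-ROR gamma fusion under metallothionein promoter, UAS reporter; 700 uM final copper sulfate induction, 20 hr, ambient temperature.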
# * hit, by the source's call; ? = inconclusive; / = no result shown; ! = not active in a repeat; [ ] = dose if it differs, or a comment. The list is not random: actives were taken first. Their share in the collection is about 19%. The call rests on the fitted dose curve; in most records, active means well fitted curve in the direction sought with a large enough effect; inconclusive means small, poorly fitted or top-dose-only effect, or another doubt; inactive means no such curve, though single readings can be large; an effect the other way counts as inactive or inconclusive. On the % scale 0 is the no-effect control and ±100 the full control effect; potency means the concentration at half of the fitted maximal effect.
SMILES,VP16 counter,TDP1 cell noCPT,TDP1 inh,TDP1 cell CPT,RORgamma inh
COC(=O)c1c(C(=O)OC)n(CCCN)c2ccc(C)cc12,4.4%,13µM*,-9.1%,23.1µM*,-14.8%
CCc1ccc2[nH]c(=O)c(C3C(C#N)=C(N)Oc4c3ccc3cccnc43)cc2c1 (configuration not stated),-5.9%,8.2µM*,9.8%,11.6µM*,?
CCCCC1OC23CCCCC2C(C#N)(C#N)C1(C#N)C(=N)O3 (configuration not stated),-25.1%,6.51µM*,2.7%,6.51µM*,-3.3%
Cc1ccc(C)c(NC(=O)CSc2nnc(-c3ccccc3)o2)c1,-12.2%,1.5%,1.1%,1.1%,-9.9%
CCOCCCn1c(SCC(=O)Nc2ccc(C)cc2)nc2ccccc2c1=O,/,14.6µM*,1.5%,16.4µM*,/
Cc1cc(C)cc(OCC(=O)N2CCCCCC2)c1,8.9%,-11.5%,-2.3%,-14.9%,25.2%
Cc1ccc2nc(NCCO)nc(-c3ccccc3)c2c1,-6.0%,25.9µM*,-4.7%,?,-11.2%
CCOC(=O)c1ccc(N/C=C/C(=O)c2ccco2)cc1,?,?,4.6%,-21.1%,32.4%
O=C1NC[C@H](c2ccccc2)OC(=O)[C@@H](Cc2ccc(F)cc2)CC/C=C/C[C@@H]1CC(=O)N(CCO)Cc1ccccc1,/,23.1µM*,0.7%,?,/
C=CCNC(=O)c1snnc1-c1ccccc1,-0.9%,7.2%,-0.9%,-3.9%,-3.1%
O=S(=O)(c1ccc(Cl)cc1)N1CCN(c2nc(-c3ccc(Cl)cc3)nc3ccccc23)CC1,/,/,0.8%,/,/
CCC(=O)N1CCC1(C)C(=O)Nc1cccc(Oc2ccccc2)c1 (configuration not stated),/,-20.5%,/,?,/
Cc1nc2c(C(=O)NC(C)c3ccccc3)cnn2c(C)c1Cc1ccccc1 (configuration not stated),/,?,0.0%,13µM*,/
Cc1cc(C)c2c(=O)n(CC(=O)N3CCC(Cc4ccccc4)CC3)sc2n1,3.98µM*,/,5.3%,/,?
CCN(c1ccccc1)S(=O)(=O)c1ccc(C(=O)Nc2nnc(CSC)o2)cc1,0.891µM*,9.2µM*,10.8%,?,0.355µM*
Cc1occc1-c1nnc(SCC(=O)Nc2ccccc2-c2ccccc2)n1C,-10.9%,15.8µM*,2.1%,?,24.2%
COc1ccc(OC)c(C2=NS(=O)(=O)N(C)C(C(=O)Nc3ccc(C(C)=O)cc3)=C2)c1,?,14.6µM*,4.8%,18.4µM*,?
COc1ccc(C(=O)c2cc3cccc(OC)c3o2)cc1,0.3%,6.7%,0.0%,-21.9%,21.1%
Cc1ccc(CNC(=O)CNC(=O)[C@@H]2Cc3ccccc3CN2)cc1,-3.6%,15.1%,1.9%,-10.4%,11.4%
O=C(Nc1ccc2c(c1)[nH]c(=O)c1ccccc12)C(F)(F)F,/,-26.0%,/,?,/
Cn1nc(-c2ccccc2)c(C(=O)Nc2ccc(C(F)(F)F)cc2)c1Cl,-7.2%,-2.5%,-2.0%,1.8%,1.7%
Cc1nc2nc[nH]n2c(=O)c1NC(=O)CCc1ccccc1,0.4%,-4.0%,2.2%,-12.6%,4.1%
CCO[C@@H]1OC(C(=O)N2CCN(Cc3ccc4c(c3)OCO4)CC2)=C[C@H](C)[C@H]1CCCO,-8.1%,?,6.4%,-6.8%,-2.2%
O=C(C[C@@H]1C/C=C/CC[C@@H](Cc2ccc(F)cc2)C(=O)OC[C@H](Cc2ccccc2)NC1=O)N[C@H](CO)Cc1ccccc1,/,5.17µM*,-1.6%,9.2µM*,/
Cc1c2ccncc2cc2c1[nH]c1ccccc12,/,6.51µM*,/,5.8µM*,/
SMILES,VP16 counter,TDP1 cell noCPT,TDP1 inh,TDP1 cell CPT,RORgamma inh
Cc1cccc(NC(=O)CSc2nnnn2-c2ccc3c(c2)OCCO3)n1,3.2%,?,5.6%,?,-1.7%
CC(C)CCN(C(=O)c1csnn1)C(C(=O)NC1CCCC1)c1ccc(F)cc1 (configuration not stated),-0.7%,-29.0%,/,-16.2%,4.4%
CC(C)NC(=O)Cn1c(SCC(=O)N2CCCc3ccccc32)nc2ccccc21,0.9%,-9.3%,3.8%,-18.2%,3.4%
CCOc1ccccc1C1C(C#N)=C(SCC(=O)OC)NC(=O)C1C(=O)OC (configuration not stated),-6.2%,12.5%,4.1%,0.7%,-3.6%
COC(=O)c1ccc(NC(=O)CN2C(=O)C3C4C=CC(C4)C3C2=O)cc1 (configuration not stated),5.2%,-15.1%,-3.6%,-6.0%,10.2%
COc1ccc(Cl)cc1NC(=O)CN(C)CC(=O)Nc1c(C)n(C)n(-c2ccccc2)c1=O,/,?,2.0%,?,/
CCOC(=O)C1=C(COc2ccccc2)NC(=O)NC1c1ccc(Br)cc1 (configuration not stated),-18.4%,16.4µM*,/,18.4µM*,32.4%
O=C(Nc1ccccc1)[C@@H]1CC=C[C@@H]2CCN(Cc3ccccc3)C(=O)[C@@H]21,/,22.4µM*!,/,?,/
O=C(Nc1ccc2nsnc2c1)N1CCCCCC1,10.8%,-2.0%,5.9%,-21.9%,?
Cc1cccc(NC(=O)c2cc(NC(=O)C3CCCCC3C(=O)O)ccc2N2CCCCC2)c1 (configuration not stated),-15.6%,0.1%,3.3%,-2.8%,?
CC(O)(c1cccc(F)c1)c1nc(-c2ccncc2)cs1 (configuration not stated),/,18.4µM*,/,14.6µM*,/
COC(=O)[C@@]12CCCCN1[C@H](c1ccc(-c3ccc(Cl)c(Cl)c3)cc1)[C@H]1C(=O)N(C)C(=O)[C@H]12,/,16.4µM*,0.2%,11.6µM*,/
C=Cn1cc[n+](CC(=O)c2cc(C(C)(C)C)c(O)c(C(C)(C)C)c2)c1,-12.5%,16.4µM*,/,14.6µM*,?
Cn1c(=O)c(=O)n(C)c2cc(S(=O)(=O)CCC(=O)Nc3ccc(C(F)(F)F)cc3)ccc21,2.5%,15.8%,-0.3%,7.4%,-2.3%
Clc1cccc(-c2nc3ccc(Cl)cn3c2Cc2ccccc2)c1,/,16.4µM*,/,?,/
CCOC(=O)[C@]12CCCC=C1N(Cc1ccc(Cl)cc1Cl)C(=O)[C@H](CC(=O)NCC1CCCCC1)C2,/,?,/,23.1µM*,/
NC(=O)c1ccccc1NC(=O)/C=C/c1c(Cl)cccc1Cl,-3.4%,18.4µM*,-3.8%,?,-14.3%
COc1cc2c(cc1OC)C(C)N(C(=O)/C=C/c1cc(OC)c(OC)c(OC)c1)CC2 (configuration not stated),-8.5%,8.2µM*,/,14.6µM*,-1.3%
COc1ccc(CCNc2ncnc3c2c(C)c(C)n3CCO)cc1OC,?,8.2µM*,/,20.6µM*,?
CCOC(=O)c1c(CSc2ccccc2)n(C)c2cc(Br)c(OCC(O)CNC(CO)(CO)CO)cc12 (configuration not stated),?,14.6µM*,0.0%,?,-35.2%
